Sampled rows, rich in hits. Any-hit rate of the full collection: about 4%.
CF NFkB block = inhibitors of PAF-induced NF-kB signaling, primary screen, cell-based, GFP fluorescence, uHTS; KKLEB NF-kB-GFP reporter, GFP fluorescence overnight; inhibition, % at 5 µM; hit rate 0.86% among 360,000; AID 588850, 2011;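 active = at least 50% inhibition at 5 µM, scaled per plate between neutral and stimulator controls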;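 note: PAF is a Pseudomonas aeruginosa culture filtrate used as stimulus; plate controls were PAF-stimulated DMSO wells for no effect and unstimulated DMSO wells for full effect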
TWEAK-Fn14 inh = inhibitors of TWEAK-Fn14 signaling, primary screen, luciferase reporter cells, uHTS; TWEAK-stimulated Fn14 reporter cells, luciferase luminescence, 8 h; inhibition, % at 10 µM; hit rate 2% among 360,000; in the data active = inhibition above about 50%
Peg3 prom inh = Peg3 promoter-driven luciferase inhibitors, primary screen, cell-based, HeLa, luciferase luminescence | AID 588405, 2011 | hit rate 1.7% among 360,000 | inhibition, % at 20 µM | HeLa PEG-Prom luciferase reporter, overnight;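 active = inhibition of at least 50% at 20 µM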
HIF-2a block = HIF-2a reporter inhibitors, primary screen, luminescence, 786-0 RCC cells; 786-0 RCC cells HIF-2a reporter, luciferase luminescence, overnight; inhibition, % at 18.8 µM; hit rate 0.72% among 360,000;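 active = inhibition of the luminescence signal of 40% or more relative to plate controls, in a single-dose primary screen at 18.75 µM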
KKLEB tox = cytotoxicity in KKLEB CF airway cells, primary screen, cytotoxicity control for CF NF-kB inhibitor project, cell-based, uHTS, fluorescence assay plates; hit rate 0.36% among 360,000; activity change (cytotoxicity), % at 5 µM; KKLEB CF airway cells viability, ATPlite luminescence, overnight; hits give low values; cells stimulated with P. aeruginosa culture filtrate;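 active = corrected activity change at or below -50% at 5 µM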
TROY signal inh = inhibitors of TROY-driven NF-kB signaling, primary screen, Q293 LMP1-TROYcd cells, NF-kB luciferase, uHTS. Q293 LMP1-TROYcd NF-kB luciferase reporter, 4 h. inhibition, % at 10 µM. hit rate 0.98% among 360,000. AID 1347056, 2019;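 active = compounds whose plate-normalised and pattern-corrected inhibition of the luciferase reporter signal at the single screening dose is 50% or more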
* = called active by the depositor.

What do the screens show for `O=C(OCC(=O)N1CCOCC1)c1cncc(Br)c1`?
CF NFkB block: -3; TWEAK-Fn14 inh: 8; Peg3 prom inh: 5; HIF-2a block: 1; KKLEB tox: 12; TROY signal inh: -2

How did Oc1ccc(N=Nc2ccc3c(c2)OCCO3)c2ncccc12 do in these assays?
CF NFkB block: -22; TWEAK-Fn14 inh: 82*; Peg3 prom inh: -34; HIF-2a block: 4; KKLEB tox: -3; TROY signal inh: 60*

What do the screens show for `CCCNC(=O)c1ccc(S(=O)(=O)c2ccc(OC)cc2)c([N+](=O)[O-])c1`?
CF NFkB block: 42; TWEAK-Fn14 inh: 72*; Peg3 prom inh: 49; HIF-2a block: 32; KKLEB tox: -17; TROY signal inh: 23

Results for COc1cccc(C2NC(=O)CCC2[N+](=O)[O-])c1 (configuration not stated) ?
CF NFkB block: -4; TWEAK-Fn14 inh: 20; Peg3 prom inh: 10; HIF-2a block: 12; KKLEB tox: -3; TROY signal inh: -8

Results for O=C(N/N=C/c1ccccn1)c1cc(-c2ccc(Br)cc2)nc2ccccc12 ?
CF NFkB block: -27; TWEAK-Fn14 inh: 100*; Peg3 prom inh: 75*; HIF-2a block: -30; KKLEB tox: 5; TROY signal inh: -5

How did O=C(Nc1cccc(-c2cnc3ccccc3n2)c1)c1ccccc1 do in these assays?
CF NFkB block: -14; TWEAK-Fn14 inh: -5; Peg3 prom inh: -21; HIF-2a block: -41; KKLEB tox: -4; TROY signal inh: -11

What do the screens show for `CC1CCC(C(C)C)C(OC(=O)COC(=O)c2cccn2C)C1` (configuration not stated)?
CF NFkB block: 10; TWEAK-Fn14 inh: 16; Peg3 prom inh: 10; HIF-2a block: 6; KKLEB tox: 6; TROY signal inh: 5

Results for Cc1ccccc1CN1[C@@H](Cc2ccccc2)COCCS1(=O)=O ?
CF NFkB block: 20; TWEAK-Fn14 inh: -6; Peg3 prom inh: -1; HIF-2a block: 16; KKLEB tox: -11; TROY signal inh: -8

How did O=C(CC[C@H]1O[C@@H](n2ccc(=O)[nH]c2=O)[C@H](O)[C@@H]1O)N[C@@H](Cc1ccccc1)C(=O)NCC1CCCO1 (some centres not stated) do in these assays?
CF NFkB block: -2; TWEAK-Fn14 inh: -5; Peg3 prom inh: -4; HIF-2a block: 10; KKLEB tox: 11; TROY signal inh: 54*

What do the screens show for `C#CCCc1ccccc1/C=[N+](/C)[O-]`?
CF NFkB block: -16; TWEAK-Fn14 inh: 51*; Peg3 prom inh: -20; HIF-2a block: -72; KKLEB tox: 3; TROY signal inh: 43

How did O=C(COC(=O)CNC(=O)c1ccccc1)Nc1nnc(-c2ccccc2)o1 do in these assays?
CF NFkB block: -15; TWEAK-Fn14 inh: 2; Peg3 prom inh: 11; HIF-2a block: -8; KKLEB tox: 27; TROY signal inh: 6

What do the screens show for `Cc1ccc2nc(-c3cccc(S(=O)(=O)N4CCCC4)c3)cn2c1`?
CF NFkB block: -3; TWEAK-Fn14 inh: -1; Peg3 prom inh: -143; HIF-2a block: -165; KKLEB tox: 2; TROY signal inh: -9

What do the screens show for `CCCCN1C(=O)C(CC(=O)NCCc2ccccn2)CC(C(=O)N2CCOCC2)=C1C` (configuration not stated)?
CF NFkB block: 1; TWEAK-Fn14 inh: 11; Peg3 prom inh: -28; HIF-2a block: 6; KKLEB tox: 0; TROY signal inh: -8

Results for Cc1cccc(C(=O)Nc2cccc(C(=O)N/N=C/c3ccncc3)c2)c1 ?
CF NFkB block: -2; TWEAK-Fn14 inh: 5; Peg3 prom inh: 2; HIF-2a block: -2; KKLEB tox: -16; TROY signal inh: -14

Results for O=C1C2C3C=CC(CO)(O3)C2C(=O)N1c1ccccc1-c1ccccc1 (configuration not stated) ?
CF NFkB block: 76*; TWEAK-Fn14 inh: 1; Peg3 prom inh: 105*; HIF-2a block: 11; KKLEB tox: -31; TROY signal inh: -9

What do the screens show for `COc1ccc(OC)c(S(=O)(=O)NCCS(=O)(=O)N2CCN(c3ccccc3)CC2)c1`?
CF NFkB block: -7; TWEAK-Fn14 inh: 14; Peg3 prom inh: 4; HIF-2a block: 8; KKLEB tox: -6; TROY signal inh: -17

Results for Cc1ccc(OCC(=O)Nc2ccc(O)c(-c3nc4ccccc4o3)c2)cc1 ?
CF NFkB block: 70*; TWEAK-Fn14 inh: -45; Peg3 prom inh: 52*; HIF-2a block: 5; KKLEB tox: -61*; TROY signal inh: 7

How did CN1CCN(CCCNC(=O)c2ccc(/C=C3/Sc4ccccc4N(Cc4cccc(Cl)c4)C3=O)cc2)CC1 do in these assays?
CF NFkB block: 14; TWEAK-Fn14 inh: -31; Peg3 prom inh: 84*; HIF-2a block: 14; KKLEB tox: -20; TROY signal inh: 52*

What do the screens show for `O=C(NCc1ccc(Cl)nc1)c1ccc2nc([C@@H]3O[C@H](CO)[C@H](O)[C@H](O)[C@H]3O)[nH]c2c1`?
CF NFkB block: -6; TWEAK-Fn14 inh: -38; Peg3 prom inh: 3; HIF-2a block: 13; KKLEB tox: -3; TROY signal inh: 1

What do the screens show for `Nc1nc(N)c2[nH]c(=S)[nH]c2n1`?
CF NFkB block: -4; TWEAK-Fn14 inh: 6; Peg3 prom inh: 23; HIF-2a block: 14; KKLEB tox: -6; TROY signal inh: 3

What do the screens show for `O=C(CSc1nnc(NC(=O)c2ccc3c(c2)OCO3)s1)NCc1ccco1`?
CF NFkB block: -1; TWEAK-Fn14 inh: 61*; Peg3 prom inh: -17; HIF-2a block: -124; KKLEB tox: -17; TROY signal inh: 1

Results for O=C(Nc1ccc(N2CCOCC2)c(S(=O)(=O)Nc2ccccc2Cl)c1)c1ccc(F)cc1 ?
CF NFkB block: -17; TWEAK-Fn14 inh: -9; Peg3 prom inh: 36; HIF-2a block: 35; KKLEB tox: 8; TROY signal inh: 9

What do the screens show for `Cc1occc1C(=O)N1CCC2(CCCN(Cc3ccc(F)c(F)c3)C2)C1` (configuration not stated)?
CF NFkB block: -9; TWEAK-Fn14 inh: 1; Peg3 prom inh: 5; HIF-2a block: 0; KKLEB tox: 0; TROY signal inh: -12

Results for CCOc1ccc(-c2c(C(=O)N/N=C/c3cccc(Br)c3)nnn2-c2nonc2N)cc1 ?
CF NFkB block: 38; TWEAK-Fn14 inh: -42; Peg3 prom inh: 56*; HIF-2a block: 2; KKLEB tox: -35; TROY signal inh: 8

What do the screens show for `Cc1cc(C)n2c(Nc3ccc4c(c3)OCCO4)c(-c3cc4ccccc4o3)nc2n1`?
TWEAK-Fn14 inh: 97*; HIF-2a block: -21; TROY signal inh: 85*

How did CC(C)=CC(O)C/C(C)=C/COc1ccc2ccc(=O)oc2c1 (configuration not stated) do in these assays?
CF NFkB block: 14; TWEAK-Fn14 inh: 83*; Peg3 prom inh: 94*; HIF-2a block: -2; KKLEB tox: 7; TROY signal inh: 8
